Source: PubChem
Sampled rows, rich in hits. Any-hit rate of the full collection: about 21%.
Pf growth 96h: inhibits malaria parasite growth, 96 h. 320,000 tested, 6.9% active. Potency, µM (top dose mostly 28.7 µM), usual class: inhibitors. P. falciparum luciferase reporter growth, 96 h
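Infected RBCs, 2% Hct / 0.05% parasitemia final; luciferase-reporter P. falciparum; cpd 96 h, 37 C, 5% CO2; luciferase detection reagent; luminescence.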
Shiga toxin inh: inhibitors of Shiga toxin in Vero cells | Vero cells, Shiga toxin protein synthesis inhibition reporter | inhibition, % at 38.7 µM | 290,000 tested, 9.2% active | AID 2315; in the data active = inhibition mostly above about 28%, no sharp cut-off; inactive = mostly below about 43%
Pf growth 48h: inhibits P. falciparum growth in the first generation, 48 h | P. falciparum luciferase growth in erythrocytes, 48 h | Potency, µM (titrated, usually from 28.7 µM), hits mostly inhibitors | 310,000 tested, 5.9% active
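Erythrocytes infected with P. falciparum carrying an integrated firefly luciferase reporter (2% hematocrit, 0.1% parasitemia final) were exposed to compounds in RPMI 1640 with 0.5% Albumax at 37 C, 5% CO2. Growth inhibition was scored as reduced luminescence.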
CHX counter: affects cycloheximide protein synthesis inhibition readout, counter-screen. cell reporter, cycloheximide protein synthesis inhibition counterscreen. max response, %. 300,000 tested, 12% active. AID 2314; in the data active = max response mostly above about 13%, no sharp cut-off; inactive = mostly below about 14%; note: read at 38.3 µM for the half of the compounds with a filed dose
A number is an active result; n = inactive; u = inconclusive; x = no result given. Unless noted, calls come from the whole dose curve; as a rule, active = well fitted inhibition curve with a large enough effect; inconclusive = small, poorly fitted or top-dose-only effect, or another doubt; inactive = no such curve, though single readings can be large or run the other way.

SMILES	Pf growth 96h	Shiga toxin inh	Pf growth 48h	CHX counter
COC(=O)c1c(NC(=O)CN2C(=O)NC3(CCc4ccccc4C3)C2=O)sc2c1CCCCC2 (stereo not drawn)	n	n	n	n
CCOC(=O)N1C(=O)[C@@](CC)(c2ccccc2)N1C(=O)OCC	n	n	n	n
CCn1c(=O)[nH]c2cc(Cl)c(Cl)cc21	n	x	n	x
Cc1cccc(/C=C2/S/C(=N/N=C3\CC4CCC3(C)C4(C)C)NC2=O)c1 (stereo not drawn)	8.28µM	n	u	n
Cn1cccc1-c1cc(C(=O)N2CCc3c([nH]c4ccccc34)C2c2ccccn2)[nH]n1 (stereo not drawn)	n	n	u	n
CCN1C[C@@]2(COC)CCC(OC)[C@]34C5C[C@]6(O)[C@@H](OC)C[C@](OC(C)=O)(C([C@H](OC)C23)[C@H]14)C5[C@H]6OC(=O)c1ccc(OC)cc1 (stereo partly drawn)	x	23.2	x	21.3
CCN(CC)C(=O)COCc1cc(-c2ccc3c(c2)OCO3)on1	n	n	n	21
CCOC(=O)c1ccc(-n2c(CCC(=O)O)ccc2-c2cccs2)cc1	n	n	n	n
COc1cccc(NC(=O)CSc2nnc(-c3cc(C)n(-c4ccccc4)c3C)o2)c1	10µM	101	n	48
CC1=C(C)C(=O)C(CCCCC#CCCCC#CCO)=C(C)C1=O	9.3µM	n	13µM	n
CCCc1c(C(=O)Nc2ccc(OC)cc2)cnn1-c1ccccc1	u	53.6	n	21.6
COc1ccc(NC(=O)CSCC(=O)N(C)Cc2ccc(Cl)c(Cl)c2)cc1	u	x	13.1µM	x
O=C(CNC(=O)c1ccc(Br)o1)NNC(=O)c1ccccc1F	n	n	n	n
Nc1cc(=O)[nH]c(SC/C=C/c2ccccc2)n1	n	n	n	n
COc1cc(/C=C(\C#N)c2ccccn2)cc(OC)c1O	n	n	n	n
Cn1cc(CNC(=O)c2ccc3nc(Cc4ccccc4F)oc3c2)cn1	n	89	n	59
c1ccc(-n2ncc3c(N4CCCCC4)ncnc32)cc1	n	n	x	n
CC(C)C[C@H](NC(=O)[C@H](CO)NC(=O)[C@@H]1CCCN1C(=O)[C@H](Cc1ccc(O)cc1)NC(=O)[C@H](CC(C)C)NC(=O)[C@H](CC(C)C)NC(=O)[C@@H]1CCCN1C(=O)[C@@H](NC(=O)[C@H](CO)NC(=O)[C@H](CO)NC(=O)[C@H](CO)NC(=O)[C@H](CO)NC(=O)[C@@H]1CCCN1C(=O)[C@@H](NC(=O)[C@@H](N)CO)C(C)C)[C@@H](C)O)C(=O)N[C@@H](C)C(=O)N[C@@H](CC(C)C)C(=O)N1CCC[C@H]1C(=O)N[C@@H](C)C(=O)N1CCC[C@H]1C(=O)O	x	n	x	n
CC(c1ccccc1)N1C(=O)OC(C)(C)C1(C)O (stereo not drawn)	n	x	n	x
COc1cccc(NC(=O)c2ccco2)c1	n	86	n	36
O=C(Nc1ccccc1O)c1cc(S(=O)(=O)N2CCOCC2)c(Cl)cc1Cl	n	n	7.4µM	n
Cc1onc(-c2c(Cl)cccc2Cl)c1C(=O)N1CCN(Cc2ccccc2)CC1	u	n	u	n
CCc1ccc(Nc2nnc(SCC(=O)Nc3sccc3C(N)=O)s2)cc1	u	62	u	32
Oc1ccc(CCC2CCCCN2Cc2nc(C3CC3)no2)cc1 (stereo not drawn)	n	n	n	n
O=C(c1ccccc1)c1cccc(NC(=O)c2ccco2)c1	u	60	n	24
SMILES	Pf growth 96h	Shiga toxin inh	Pf growth 48h	CHX counter
CN(C)S(=O)(=O)c1cc(NC(=O)CN2CCN(c3ccccc3F)CC2)ccc1Cl	u	n	n	n
CC(=O)Nc1ccc(S(=O)(=O)/N=C2\C(=O)c3ccccc3C([O-])=C2n2cc[n+](-c3ccccn3)c2)cc1	4.7µM	n	1.5µM	n
Cc1nc(-c2ccccc2)sc1C(=O)/C=C/c1ccc(Cl)cc1	u	n	u	n
O=C(NNC1CC(=O)N(c2ccccc2)C1=O)c1ccco1 (stereo not drawn)	u	n	n	n
CC(C)n1cc(C(=O)N2CCCC(Nc3ccc(F)c(F)c3)C2)cn1 (stereo not drawn)	n	n	n	27
CCC(C)NC(=O)C1CCC(CNS(=O)(=O)c2cccc3nsnc23)CC1 (stereo not drawn)	n	n	n	n
O=C1COc2ccc(-c3csc(NCC4CCCO4)n3)cc2N1 (stereo not drawn)	15µM	n	x	n
CCCCCCCC1CC(/C(C)=N/NC(N)=O)OC1=O (stereo not drawn)	u	n	n	n
CCN(CC)C(=O)Cn1cc(C(=O)C(=O)NCc2ccccn2)c2ccccc21	n	n	n	n
COC(CN(C(=O)CCl)C(C(=O)NC1CCCCC1)c1ccc(Cl)cc1)OC (stereo not drawn)	2.9µM	n	u	n
COc1ccc(NC(=O)CSc2nnc(C)n2C2CC2)cc1S(=O)(=O)N1CCOCC1	u	x	n	x
O=C(COc1ccccc1[N+](=O)[O-])Nc1ccc(NC(=O)c2cc3ccccc3o2)cc1	n	n	u	n
CCOc1ccc(N/C=C/C(=O)c2ccc(OC)c(OC)c2)cc1	n	82	n	41
COc1ccc(CN2CCN(Cc3ccccc3F)CC2)cc1OC	n	n	n	n
O=C(Nc1ccccc1F)Nc1cccc2ccc(O)cc12	n	102	u	46
O=C(NCc1ccccc1)C1CCC(=O)N(CCN2CCOCC2)C1 (stereo not drawn)	n	n	n	n
COc1ccc(Nc2nc(Cl)nc(NCCO)n2)cc1	n	n	n	n
Cc1cccc(N(C)c2ncnc3onc(-c4ccc(F)cc4)c23)c1C	u	n	n	n
O=C(CN1C2CCCC1CC(NC(=O)c1ccccc1)C2)Nc1ccccc1 (stereo not drawn)	8.3µM	n	u	n
COc1ccccc1C1C(C#N)=C(N)N(c2cccnc2)C2=C1C(=O)CC(C)(C)C2 (stereo not drawn)	u	n	n	n
CC(NC(=O)CCNC(=O)c1ccco1)c1ccccc1 (stereo not drawn)	n	x	u	x
Clc1ccc(-c2nnc(Sc3nc4ccccc4o3)c3ccccc23)cc1	n	n	n	n
CCCN(CC(=O)Nc1ccc(Cl)cc1Cl)C(=O)/C=C/c1cccc([N+](=O)[O-])c1	u	n	n	n
Cc1nc2ccc(NC(=O)c3cnc(Cl)c(Cl)c3)cc2s1	n	71.0	n	17.7
C=CC[n+]1c(/C=C2\C=Cc3cc(C)ccc3N2CC)ccc2ccccc21	u	n	13µM	n
SMILES	Pf growth 96h	Shiga toxin inh	Pf growth 48h	CHX counter
O=C(Nc1ccccc1C(=O)NCc1cccnc1)c1ccco1	n	n	x	n
CCCC(CCC)C(=O)Nc1ccc2c(c1)N(C(=O)CN1CCN(C)CC1)c1ccccc1CC2	n	n	5.2µM	n
O=C(CSc1nc(=O)n2ccccc2n1)N1CCCc2ccccc21	u	x	n	x
c1ccc(CSc2nnc3ccc(-c4cccs4)nn23)nc1	n	61.2	n	n
COc1ccc(OC)c(CNc2ncc(-c3ccc(F)cc3)n2C)c1	15µM	n	u	n
COc1ccc(CN2CCCCC2C(=O)Nc2ccc(OC)c(OCC(C)C)c2)cc1OC (stereo not drawn)	n	n	n	n
Cc1cc(C(=O)N/N=C/c2c[nH]c3ccccc23)cs1	n	63.9	n	41.8
CCC(CC)c1nnc(NC(=O)c2cc(C(=O)OC)cc([N+](=O)[O-])c2)s1	u	n	n	n
CN=c1scc(C)n1/N=C/c1ccc2c(c1)OCO2	n	69	n	28
CCCCCCCCOC(=O)C[N+](C)(C)C/C=C(/C)Cl	4.15µM	n	2.62µM	n
O=C(CSc1ccc(-c2cccs2)nn1)c1cccs1	n	104	n	46
